Source: the supplement of paper PMC9177965

Tested on: HT29 sg-Ctrl (RNF43 wildtype)
Assay: cell viability activity relative to DMSO (negative = inhibition); higher = more viable cells (less growth inhibition)
Details: 5 µM; 96 h
Protocol: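 Broad Repurposing Library primary screen at a single dose of 5 uM. HT29 sg-Ctrl and HT29 RNF43 G659fs CRISPR-edited isogenic cells were seeded at 2500 cells/well in 384-well plates in duplicate and treated for 96 h. Viability was read by CellTiter-Glo and reported as % activity relative to DMSO, with MG132 as the positive control (negative = growth inhibition).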

| SMILES | cell viability activity |
| --- | --- |
| CC(C)(C)c1cc(NC(=O)Nc2ccc(-c3cn4c(n3)sc3cc(OCCN5CCOCC5)ccc34)cc2)no1 | -40.7% |
| CCOc1ccccc1OC(c1ccccc1)C1CNCCO1 (stereo not drawn) | -58.7% |
| O=C(NOCCO)c1cc(CN2OCCCC2=O)c(F)c(F)c1Nc1ccc(I)cc1F | -75% |
| Cc1cc(Nc2cc(N3CCN(C)CC3)nc(/C=C/c3ccccc3)n2)n[nH]1 | -75.7% |
| O=C1C(Cl)=C(NCCN2CCOCC2)C(=O)c2ncccc21 | -94.7% |
| C[C@H]1[C@@H](O)O[C@@H]2O[C@@]3(C)CC[C@H]4[C@H](C)CC[C@@H]1[C@@]24OO3 | -30% |
| CN(C)C(=S)SC(=S)N(C)C | -29.9% |
| COc1cc2c(cc1-c1c(C)noc1C)ncc1[nH]c(=O)n([C@H](C)c3ccccn3)c12 | -68.4% |
| Nc1ccc(-c2cccc3c(=O)cc(N4CCOCC4)oc23)cc1 | -76.6% |
| O=C(O)/C=C/c1ccc(O)c(O)c1 | -80.2% |
| O=C(O)[C@]1(Cc2cccc(Nc3nccs3)n2)CC[C@@H](Oc2cccc(Cl)c2F)CC1 | -24.6% |
| CC(C)=CCC/C(C)=C/CC/C(C)=C/CSc1ccccc1C(N)=O | -6.13% |
| CCCCCC(O)c1cccc(OCc2ccc3ccccc3n2)c1 (stereo not drawn) | -64% |
| CC(CN1c2ccccc2Sc2ccccc21)N(C)C (stereo not drawn) | -3.76% |
| CC(C)n1nc(-c2ccc3oc(N)nc3c2)c2c(N)ncnc21 | -52.5% |
| O=C(O)c1ccccc1-c1c2cc(I)c(=O)c(I)c-2oc2c(I)c(O)c(I)cc12 | -16.3% |
| O=C1[C@H](Cc2ccc(O)cc2)N2C(=O)CCN(C(=O)NCc3ccccc3)[C@H]2CN1Cc1cccc2ccccc12 | -41.8% |
| Cc1ccc(C(=O)Nc2ccc(CN3CCN(C)CC3)c(C(F)(F)F)c2)cc1C#Cc1cnc2cccnn12 | -78.4% |
| CC(C)NC[C@@H](C(=O)N1CCN(c2ncnc3c2[C@H](C)C[C@H]3O)CC1)c1ccc(Cl)cc1 | -35.4% |
| COc1cc(C(=O)N2CCC(N3CCN(C)CC3)CC2)ccc1Nc1ncc2c(n1)N(C)c1ccccc1C(=O)N2C | -57.3% |
| Nc1ccc(-c2ccc3ncc4ccc(=O)n(-c5cccc(C(F)(F)F)c5)c4c3c2)cn1 | -42.1% |
| Cc1noc2c1-c1ccccc1C(c1ccc(Cl)cc1)=N[C@H]2CC(N)=O | -57.7% |
| C[C@@H](NCCCc1cccc(C(F)(F)F)c1)c1cccc2ccccc12 | -41.7% |
